Our source for the Potency and activity change, negative = inhibition values is PubChem BioAssay (NCATS).

Each structure is given as a SMILES string. Inconclusive results are not listed. Calls of active or inactive are those of the source. Calls come from the whole dose curve.
Potency is the fitted concentration of half-maximal effect.

This assay in a line: Primary qHTS to identify inhibitors of SARS-CoV-2 cell entry (AID 1645846). Note: nearly all actives have a fitted effect of over 45% in size. As to conditions: SARS-CoV-2 pseudovirus cell entry assay, luminescence; activity change, negative = inhibition: at 57.1 µM (top of the series) unless noted. A digest of the protocol: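 HEK293-ACE2 (Expi293F, stable hACE2), 1500 cells/well, o/n 37C; cpd 23 nL pin, 1 h; MLV-PP w/ SARS-CoV-2-S (Wuhan-Hu-1, Δ19 C-term); 48 h 37C; Bright-Glo luminescence; normalized vs S-PP and bald PP.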
(In general: Quantitative high-throughput screening tests each substance at several concentrations.)
Consider `COC1=C2C[C@H](C)C[C@H](OC)[C@H](O)[C@@H](C)/C=C(/C)[C@H](OC(N)=O)[C@@H](OC)/C=C\C=C(\C)C(=O)NC(=CC1=O)C2=O`, for which the Potency result was “inactive”.
On to `O=C(/C=C/c1cccnc1)NCCCCC1CCN(C(=O)c2ccccc2)CC1`, for which the activity change, negative = inhibition was -96.7%.
In the case of `Cc1nc2ccc(C(=O)N3CCC4(CC3)CC(=O)c3c(cnn3C(C)C)C4)cc2[nH]1`, the Potency is 14.1 µM (active).
Same read-out and setting: to `Fc1ccc2[nH]ccc2c1-c1nc(N2CCOCC2)c2sc(CN3CCN(CC4CC4)CC3)cc2n1` belongs 31.6 µM (active).
Still for that read-out and setting: next, `CN[C@@H](C)C(=O)N[C@@H]1C(=O)N(Cc2c(C)ccc3ccccc23)c2ccc(C#N)cc2N(C(C)=O)[C@H]1C`: “inactive”.
`NS(=O)(=O)OC[C@@H]1C[C@@H](n2ccc3c(N[C@H]4CCc5ccccc54)ncnc32)C[C@@H]1O`: the activity change, negative = inhibition was -87.9%.
The same measure, in the same setting: next, `NS(=O)(=O)c1ccc(S(=O)(=O)Nc2cccc3c(Cl)c[nH]c23)cc1`: -3.77%.
In the case of `Cc1noc(-c2ccc(-c3ccc(C4(C(=O)O)CC4)cc3)cc2)c1NC(=O)O[C@H](C)c1ccccc1`, the Potency is 35.5 µM (active).
Consider `NC1=N[C@@]2(c3cc(NC(=O)c4ccc(F)cn4)ccc3F)COC[C@H]2CS1`, for which the activity change, negative = inhibition was -18.7%.
On the same count and under the same terms, next, `Cc1ccc(S(=O)(=O)Cc2nc(-c3ccc(C(=O)NCc4cccnc4)cc3)oc2C)cc1`: -96.2%; `COc1ncc(Nc2ncc([C@H](C)N3CCN(S(C)(=O)=O)CC3)cc2-c2nc(C)nc(N)n2)cc1F`: -47.8%.
On the same count and under the same terms, to `COc1cc(N2CCC(O)CC2)ccc1Nc1cc(Nc2ccccc2S(=O)(=O)C(C)C)c2cc[nH]c2n1` belongs -27.7%; to `CC(C)NC(=O)COc1cccc(-c2nc(Nc3ccc4[nH]ncc4c3)c3ccccc3n2)c1`, -14.8%.
On the same count and under the same terms, next, `C[C@@H](Oc1ccc2[nH]nc(/C=C/c3cnn(CCO)c3)c2c1)c1c(Cl)cncc1Cl`: -97.5%.
Consider `Cc1cc(CS(=O)(=O)c2ccccc2)cc(OCc2ccc(CN3CCC[C@@H]3CO)cc2)c1`, for which the Potency is 12.6 µM (active).
For the compound `COc1cc([C@@H]2c3cc4c(cc3[C@@H](O[C@@H]3O[C@@H]5CO[C@@H](c6cccs6)O[C@H]5[C@H](O)[C@H]3O)[C@H]3COC(=O)[C@H]23)OCO4)cc(OC)c1O`, the activity change, negative = inhibition was -96.2%.
Take `CC(=O)N1CCC(Nc2cc(C(=O)NC[C@H](O)CN3CCc4ccccc4C3)ncn2)CC1`: the Potency result was “inactive”.
For the compound `Cc1ccc([N+](=O)[O-])cc1S(=O)(=O)N(C)/N=C/c1cnc2ccc(Br)cn12`, the activity change, negative = inhibition is -94.8%.
Still for that read-out and setting: next, `CC(C)C(=O)OCC(=O)[C@@]12O[C@H](C3CCCCC3)O[C@@H]1C[C@H]1[C@@H]3CCC4=CC(=O)C=C[C@]4(C)[C@H]3[C@@H](O)C[C@@]12C`: -13.1%; `CC(C)(C)c1[nH]cnc1/C=c1\[nH]c(=O)/c(=C/c2ccccc2)[nH]c1=O`: -98.3%.
On to `COc1cccc(Nc2ncnn3ccc(CN4CC[C@@H](N)[C@H](O)C4)c23)c1`, for which the Potency result is “inactive”.
The same measure, in the same setting: to `CCn1c(=O)c(-c2ccc(-c3cncc(C)n3)cc2Cl)cc2cnc(NCCC3CCN(C)CC3)nc21` belongs 3.16 µM (active).
Consider `COc1ccc2[nH]c(S(=O)Cc3ncc(C)c(OC)c3C)nc2c1` (configuration not stated), for which the activity change, negative = inhibition is -98.9%.
The same measure, in the same setting: to `COC(=O)/C=C/C(=O)N(O)CCCCNCc1ccc(COC(=O)Nc2cccc3ccccc23)cc1` belongs -27.1%; to `COc1ccc(-c2oc3c(CC=C(C)C)c(OC4O[C@H](CO)[C@@H](O)[C@H](O)[C@H]4O)cc(O)c3c(=O)c2OC2O[C@@H](C)[C@H](O)[C@@H](O)[C@H]2O)cc1` (some centres not stated), -18.5%.
For the compound `Cc1nc([C@](C)(O)CO)sc1-c1cnc(N)c(O[C@H](C)c2cc(F)ccc2-n2nccn2)c1`, the Potency is 22.4 µM (active).
The same measure, in the same setting: next, `CC1(C)C(N(O)C(=O)Nc2ccc(Cl)cc2)N(c2ccc(Cl)cc2)C(=O)N1CC(=O)N/N=C/C=C/c1ccc([N+](=O)[O-])o1` (configuration not stated): 17.8 µM (active).
With `CNC(=O)c1cccc2cc(Oc3ccnc4cc(OCC5(N)CC5)c(OC)cc34)ccc12`, the activity change, negative = inhibition was -98.2%.
Consider `CN(C)C/C=C/C(=O)Nc1cccc(C(=O)Nc2cccc(Nc3ncc(Cl)c(-c4c[nH]c5ccccc45)n3)c2)c1`, for which the Potency is 3.16 µM (active).
Still for that read-out and setting: next, `CC(C)(C)C[C@H]1N[C@@H](C(=O)NC2CCC(O)CC2)[C@H](c2cccc(Cl)c2F)[C@@]12C(=O)Nc1cc(Cl)ccc12` (some centres not stated): 28.2 µM (active).
The same measure, in the same setting: to `CN1CCCN(C(=O)c2cccc(-c3ccc(/C=C4/C(=O)Nc5ccc(Cl)cc54)o3)c2)CC1` belongs 1 µM (active); to `COc1nnc2ccc(N3CCC(c4ccc(OCCN5CCN(C)C(=O)[C@H]5C)cc4)CC3)nn12`, “inactive”.
